Data published in ChEMBL document CHEMBL1157539, “Thousands of chemical starting points for antimalarial lead identification” (Nature, 2010).

Legend:
Format in all cases: functional
Plasmodium falciparum [1] = experiment: GSK_TCMDC: Inhibition of Plasmodium falciparum 3D7 in whole red blood cells, using parasite LDH activity as an index of growth. Test compounds present at 2uM
Plasmodium falciparum [2] = experiment: GSK_TCMDC: Inhibition of Plasmodium falciparum Dd2 in whole red blood cells, using parasite LDH activity as an index of growth. Test compounds present at 2uM
HepG2 = experiment: GSK_TCMDC: Percent inhibition of human HepG2 cell line. Test compounds present at 10uM.

Row | SMILES | Inhibition (Plasmodium falciparum [1]) [%] | Inhibition (Plasmodium falciparum [2]) [%] | Inhibition (HepG2) [%]
1 | O=C(/C=C/c1ccc(Cl)c(Cl)c1)NCCCCCN1CCCN(C(=O)Nc2cccc(F)c2)CC1 | 97 | 4 | 20
2 | O=C(CN1CCN(C(=O)c2ccco2)CC1)Nc1ccccc1Br | 97 | 96 | 15
3 | Cc1cc2ncn(-c3nccc(NCc4cccnc4)n3)c2cc1C.O=C(O)C(F)(F)F | 99 | 98 | 0
4 | CC(C(=O)OCCOCn1cnc2c(=O)[nH]c(N)nc21)N(C)C(=O)OC(C)(C)C (centres undefined) | 87 | 0 | 28
5 | CC(C)N1CCC(N(Cc2ccc(-c3ccc(C(F)(F)F)cc3)cc2)C(=O)CCCn2c(CCc3cccc(F)c3F)nc(=O)c3ccccc32)CC1.O=C(O)C(O)C(O)C(=O)O | 89 | 60 | 45
6 | Cc1cc(N[C@@H](Cc2ccccc2)C(=O)NCc2cccc(F)c2)nc(NCCCOC(C)C)n1.O=C(O)C(F)(F)F | 100 | 94 | 10
7 | CN1CCCC1CNS(=O)(=O)c1ccc(C(=O)NCC2CC2)cc1.O=C(O)C(F)(F)F (centres undefined) | 91 | 0 | 17
8 | CCN1CCN(CCCNc2c3ccc(Cl)cc3nc3ccc(O)cc23)CC1 | 100 | 1 | 32
9 | Cn1cncc1C(=O)Nc1cccc(-c2ccc(-c3nc4ccccc4[nH]3)s2)c1 | 100 | 25 | 0
10 | COc1cc2ccccc2cc1CCNCCCCNCCc1cc2ccccc2cc1OC.CS(=O)(=O)O | 99 | 38 | 100
11 | COc1ccc2nccc([C@@H](O)CN3CCC(NCc4cc5oc(=O)[nH]c5cc4F)CC3)c2c1.O=C(O)C(=O)O | 99 | 4 | 0
12 | CC(C)C[C@H](NC(=O)OC(C)(C)C)C(=O)Nc1ccc(Cc2ccc(NC(=O)[C@H](CC(C)C)NC(=O)OC(C)(C)C)cc2)cc1 | 94 | 88 | 0
13 | CCc1ccc(NC(=O)c2ccc(CN3CCCN(Cc4cccs4)CC3)cc2)cc1.O=C(O)C(F)(F)F | 87 | 0 | 57
14 | COc1cc(C=NNc2cc(C)nc3c(OC)cccc23)cc(OC)c1OC | 94 | 49 | 2
15 | Cc1cccc2nc(-c3cccc(-c4ccc(NC(=O)Cc5ccc[n+]([O-])c5)cc4)c3)[nH]c12 | 99 | 87 | 11
16 | CCCCn1c(SC(C)C)nc2c(c1=O)C1(CCCCC1)Cc1ccccc1-2 | 99 | 60 | 1
17 | O=C(O)/C=C\C(=O)O.c1cc(CN2CCCCC2)cc(OCCCNc2ccnc3ccccc23)c1 | 100 | 99 | 48
18 | FC(F)(F)c1ccc2[nH]c(-c3ccc(-c4ccc(CNCc5cnn(-c6ccccc6)n5)cc4)s3)nc2c1.O=C(O)C(F)(F)F | 100 | 89 | 27
19 | CCCCNC(=O)[C@H](Cc1ccccc1)NC(=O)c1ccc(O)c(-c2ccc(Cl)c(Cl)c2)c1 | 98 | 97 | 0
20 | COc1ccc(COc2c(OC)cc(Cc3cnc(N)nc3N)cc2OC)cc1 | 90 | 23 | 5
21 | CN(c1ccccc1)S(=O)(=O)c1cccc(NC(=O)c2ccc(-n3ccnc3)c([N+](=O)[O-])c2)c1 | 83 | 0 | 19
22 | Cc1ccc2c(=NN=Cc3ccc(Cl)cc3)cc(C)[nH]c2c1 | 100 | 34 | 0
23 | CN1CCC(c2c[nH]c3ccc(NC(=O)Nc4ccc(-c5ccncc5)cc4Cl)cc23)CC1 | 100 | 7 | 31
24 | Cc1cccc2nc(-c3cccc(-c4cccc(NC(=O)CN5CCN(C)CC5)c4)c3)[nH]c12 | 100 | 99 | 76
25 | N#Cc1cccc(Nc2nccc(NCC(O)c3ccc(C(F)(F)F)cc3)n2)c1 (centres undefined) | 100 | 98 | 23
26 | Cc1ccc(/C=C/C(=O)NC2CCC(N3CCC(c4ccccc4C)CC3)CC2)cc1C (centres undefined) | 100 | 43 | 12
27 | CCOc1ccc(NC(=O)c2ccc(NCCCN3CC(C)CC(C)C3)c([N+](=O)[O-])c2)cc1 (centres undefined) | 100 | 60 | 3
28 | Cc1c(Cc2ccccc2Cl)cnc2nc(N)nc(N)c12.Cl | 91 | 96 | 67
